For 40 compounds, growth results are on record in PubChem BioAssay (NCI).

The panel holds about 83,000 compounds, 20% with a hit somewhere; the sample as a whole holds those more often.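 The test compound was applied at a single concentration to cells in 96-well plates for 48 hours, and percent growth was recorded.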 Active and inactive are the calls of the source.

The test relates to OVCAR-8 ovarian. The test is described as follows: NCI-60 one-dose screen, 48 h (100 = growth as untreated, 0 = no growth, -100 = all killed). To be noted: 10 µM. How it is done:
Growth inhibition of the OVCAR-8 human tumor cell line is measured as a screen for anti-cancer activity. Cells are grown in 96 well plates and exposed to the test compound for 48 hours. Compounds are tested at a single concentration, which is 10^-5 M for most compounds. The reported endpoint is percent growth (GI% or GIPRCNT), where numbers from 0 - 100% represent growth inhibition, and numbers from -100% - 0 represent cell death. For example, a value of 40 represents 60% growth inhibition. A value of 0 means no net growth occurred over the course of the experiment. A value of -40 indicates 40% of cells at the beginning of the experiment died by the end of the experiment. A value of -100 means all cells are dead at the end of the experiment.
NCI-60 Human Tumor Cell Lines Screen was performed using the standard one-dose NCI protocol, which is described in more detail at https://dtp.cancer.gov/discovery_development/nci-60/default.htm.
Compounds with GIPRCNT values below 10 were considered active. Activity score was based on GIPRCNT using the following formula: […]
Score is 0 for GIPRCNT values of 100 or above, 50 for GIPRCNT values of 0, and 100 for GIPRCNT values of -100.
With `CC(C)(C)c1nn(-c2ccccc2)c2c1CC1(CN2Cc2ccc(Cl)cc2)C(=O)c2ccccc2C1=O`, the growth was 105% (inactive).
Then `COc1ccc(C(c2ccc(OCCN(C)C)cc2)c2cc3ccccc3c3ccccc23)cc1` (stereo not given), with 70.2% (inactive).
Next, `CCN(CC)CC(=O)N(CC)c1ccc(C)c(Cl)c1`: 94.4% (inactive); `CN1CCN(CCC(=O)Nc2cccc(-n3cc(-c4ccncc4)c(-c4ccc(Cl)c(O)c4)n3)c2)CC1`: 54.8% (inactive); `COc1ccc(-c2cc(-c3ccc(OC)c(OC)c3)nc(SCCCC(=O)NO)n2)cc1`: 10.4% (inactive).
With `CNC(=O)c1cn(C2CC2)c2cc(N3CCN(C(=O)c4cc(OC)c(OC)c(OC)c4)CC3)c(F)cc2c1=O`, the growth was 100% (inactive).
Next, `COc1cc(N)c2ncccc2c1SC`: 98.4% (inactive); `Cc1ccc(/C=C/C(=O)C(=O)/C=C/c2ccc(C)cc2)cc1`: 109% (inactive).
Then `Cc1ccc(S(=O)(=O)N/N=C2\CCCc3ccccc32)cc1`, with 95.2% (inactive); and `CC[C@@H](C(=O)[C@@H](C)[C@@H](O)[C@H](C)[C@@H]1O[C@@H]([C@@H](CC)C(=O)N(CC)CC)CC[C@@H]1C)C1O[C@]2(C=CC(=O)[C@]3(CC[C@@](C)([C@H]4CC[C@](O)(CC)[C@H](C)O4)O3)O2)[C@H](C)C[C@@H]1C` (stereo not given in full), with 29% (inactive).
Then `NC(N)=N/N=C(\c1ccccc1)C(O)c1ccccc1` (stereo not given), with 105% (inactive).
As for `CCN(CC)CCOc1cccc2c1C(=O)c1cccc(OCCN(CC)CC)c1C2=O`, the growth is 25.7% (inactive).
Next, `CCCCC1(O)CCCCC1`: 104% (inactive); `O=C1c2c(c(=O)[nH]c3ccccc23)CCN1Cc1ccccc1`: 96.4% (inactive); `COc1cc(/C=C2\CCCC3C2=Nc2ccccc2NC3c2cc(OC)c(OC)c(OC)c2)cc(OC)c1OC` (stereo not given): 18.7% (inactive).
With `CN(C)CCOc1ccc(-c2nc3sccn3c2-c2ccnc(S(C)(=O)=O)n2)cc1`, the growth was 106% (inactive).
On to `C=CCn1c(SCC(=O)Nc2ccc(C(=O)/C=C/c3ccc(Cl)cc3)cc2)nnc1-c1cc(-c2ccccc2)nc2ccccc12`, for which the growth was 26.4% (inactive).
Next, `CCOC(=O)/C(=C(\C)N)C1CC(=O)NC1=O` (stereo not given): 99.7% (inactive); `CCn1c2ccc(O)cc2c2c(C)c3c[n+](C)ccc3c(C)c21`: 32.4% (inactive).
Then `C#CC(C)(O)[C@@H]1C[C@H](CC(=O)O)C1(C)C` (stereo not given in full), with 112% (inactive); and `Nc1ccc(-c2cccs2)cc1NC(=O)c1ccc(CCCC(=O)Nc2ccc(C3CC3N)cc2)cc1` (stereo not given), with 44.9% (inactive).
Then `S=c1cnc2ccccc2[nH]1`, with 96.2% (inactive).
Turning to `CNS(=O)(=O)Oc1ccc(-c2ccc3occc3c2)cc1`, the growth was 99.5% (inactive).
Next, `CC(C)(C)OC(=O)CC(S(=O)(=O)c1ccccc1)S(=O)(=O)c1ccccc1`: 101% (inactive); `Cc1ccccc1N1C(=O)c2cc(S(N)(=O)=O)c(Cl)cc2NC1C` (stereo not given): 108% (inactive); `c1ccc(CCCCc2ccc3ccccc3n2)cc1`: 101% (inactive).
As for `CC1CCCC(C(=O)O)C1C(=O)O` (stereo not given), the growth was 94.4% (inactive).
Next, `Nc1nc(Cl)nc2c1ncn2C1O[C@H](CO)[C@@H](O)[C@@H]1F` (stereo not given in full): 27.1% (inactive); `O=S(=O)(O)c1cccc(Nc2ccc3ccccc3c2)c1`: 92.4% (inactive); `O=C1c2ccccc2C(=O)c2c1ccc1c(=O)n(-c3ccccc3C(F)(F)F)nnc21`: 9.15% (active).
Regarding `CC[C@H]1OC(=O)[C@H](C)[C@@H](O[C@H]2C[C@@](C)(OC)[C@@H](O)[C@H](C)O2)[C@H](C)[C@@H](O[C@@H]2O[C@H](C)C[C@H](N(C)C)[C@H]2O)[C@](C)(OC)C/C(C)=C2/O[C@@]1(C)C=C2C`, the growth is 78.5% (inactive).
Next, `OC(CNc1ccnc2cc(Cl)ccc12)CNC1CCCCC1` (stereo not given): 87.9% (inactive); `Cc1noc(C)c1CSc1ccccc1C(=O)N1CCN(c2cccc(C(F)(F)F)c2)CC1`: 94.2% (inactive).
Next, `C#C[C@]1(O)CCC2C3CCc4cc(OC5CCCC5)ccc4C3CC[C@@]21C` (stereo not given in full): 81.3% (inactive); `COc1ccc(NC(=O)C2CC3C=CC2C3)c([N+](=O)[O-])c1` (stereo not given): 101% (inactive).
Next, `O=C(NCCCNS(=O)(=O)c1ccc(Cl)cc1)Nc1ccc(-n2cc(-c3ccncc3)c(-c3ccc(Cl)c(O)c3)n2)cc1`: 36% (inactive); `CN1CCN(CC(=O)Nc2cccc(-n3cc(-c4ccncc4)c(-c4ccc(Cl)c(O)c4)n3)c2)CC1`: 57.2% (inactive).
`O=C(Nc1ccc(OCc2nnc(-c3ccc(Cl)cc3)o2)c(F)c1)Nc1ccc(Cl)c(C(F)(F)F)c1`: the growth was 11.6% (inactive).
Then `COc1ccc2c(c1)C(CC(=O)NN)CCC2` (stereo not given), with 99.1% (inactive).
Then `O=C(O)Cc1ccc(O)c(O)c1`, with 104% (inactive).
